Reference: the supplement of paper PMC8975748
Where a name gives a salt, the structure may show the parent alone. ± gives the standard deviation of the averaged measurements.

Key:
[1] = tested on: Saccharomyces cerevisiae BY4741 SeMeCo community; test: mean cell size (pixel area) (pixels); higher = larger cells; conditions: 10 µM; 24 h; SM minimal medium
Method in brief: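 Drug was acoustically predosed into 384-well plates to a final 10 µM in SM medium, and each well received 70 µl of Saccharomyces cerevisiae BY4741 diluted to OD600 = 0.3 from an overnight preculture at OD600 = 1.0. This four-plasmid fluorescent community carries one fluorescent marker per plasmid, and each plasmid complements one auxotrophy. After 24 h, the cells were fixed with paraformaldehyde and imaged by automated confocal microscopy, and Harmony analysis yielded mean cell pixel area per well. Each value is averaged over 3 replicates. Same SeMeCo high-content imaging drug screen: Selleck FDA-approved drugs at 10 µM, 24 h in SM medium, 384-well plates, 3 replicates.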

[2] = tested on: Saccharomyces cerevisiae BY4741 SeMeCo community; test: z-score of prototroph abundance vs DMSO median; higher = larger share of this subpopulation than in DMSO controls; conditions: 10 µM; 24 h; SM minimal medium; subpopulation (auxotrophy): Prototroph
Method in brief: (§1)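 Automated confocal microscopy of paraformaldehyde-fixed cells was used to follow a Saccharomyces cerevisiae BY4741 community carrying four plasmids, each restoring one auxotrophy and encoding a distinct fluorescent protein. The community was pre-grown overnight to OD600 1.0, diluted to 0.3, and added at 70 µl to 384-well plates acoustically predosed with library drugs (10 µM final) for 24 h of growth in minimal SM medium. Single-auxotroph fluorescent strains set thresholds and autofluorescence correction, and each subpopulation's abundance was scored as a z-score against the vehicle-well median.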

[3] = tested on: Saccharomyces cerevisiae BY4741 SeMeCo community; test: z-score of subpopulation abundance vs DMSO median, subpopulation auxotrophic for M; higher = larger share of this subpopulation than in DMSO controls; conditions: 10 µM; 24 h; SM minimal medium; subpopulation (auxotrophy): M
Method in brief: as §1

[4] = tested on: Saccharomyces cerevisiae BY4741 SeMeCo community; test: z-score of subpopulation abundance vs DMSO median, subpopulation auxotrophic for U; higher = larger share of this subpopulation than in DMSO controls; conditions: 10 µM; 24 h; SM minimal medium; subpopulation (auxotrophy): U
Method in brief: as §1

[5] = tested on: Saccharomyces cerevisiae BY4741 SeMeCo community; test: z-score of subpopulation abundance vs DMSO median, subpopulation auxotrophic for H; higher = larger share of this subpopulation than in DMSO controls; conditions: 10 µM; 24 h; SM minimal medium; subpopulation (auxotrophy): H
Method in brief: as §1

[6] = tested on: Saccharomyces cerevisiae BY4741 SeMeCo community; test: z-score of subpopulation abundance vs DMSO median, subpopulation auxotrophic for LM; higher = larger share of this subpopulation than in DMSO controls; conditions: 10 µM; 24 h; SM minimal medium; subpopulation (auxotrophy): LM
Method in brief: as §1

[7] = tested on: Saccharomyces cerevisiae BY4741 SeMeCo community; test: z-score of subpopulation abundance vs DMSO median, subpopulation auxotrophic for HM; higher = larger share of this subpopulation than in DMSO controls; conditions: 10 µM; 24 h; SM minimal medium; subpopulation (auxotrophy): HM
Method in brief: as §1

[8] = tested on: Saccharomyces cerevisiae BY4741 SeMeCo community; test: z-score of subpopulation abundance vs DMSO median, subpopulation auxotrophic for HU; higher = larger share of this subpopulation than in DMSO controls; conditions: 10 µM; 24 h; SM minimal medium; subpopulation (auxotrophy): HU
Method in brief: as §1

[9] = tested on: Saccharomyces cerevisiae BY4741 SeMeCo community; test: z-score of subpopulation abundance vs DMSO median, subpopulation auxotrophic for HL; higher = larger share of this subpopulation than in DMSO controls; conditions: 10 µM; 24 h; SM minimal medium; subpopulation (auxotrophy): HL
Method in brief: as §1

[10] = tested on: Saccharomyces cerevisiae BY4741 SeMeCo community; test: z-score of subpopulation abundance vs DMSO median, subpopulation auxotrophic for HLU; higher = larger share of this subpopulation than in DMSO controls; conditions: 10 µM; 24 h; SM minimal medium; subpopulation (auxotrophy): HLU
Method in brief: as §1

[11] = tested on: Saccharomyces cerevisiae BY4741 SeMeCo community; test: z-score of subpopulation abundance vs DMSO median, subpopulation auxotrophic for HUM; higher = larger share of this subpopulation than in DMSO controls; conditions: 10 µM; 24 h; SM minimal medium; subpopulation (auxotrophy): HUM
Method in brief: as §1

[12] = tested on: Saccharomyces cerevisiae BY4741 SeMeCo community; test: z-score of subpopulation abundance vs DMSO median, subpopulation auxotrophic for LUM; higher = larger share of this subpopulation than in DMSO controls; conditions: 10 µM; 24 h; SM minimal medium; subpopulation (auxotrophy): LUM
Method in brief: as §1

[13] = tested on: Saccharomyces cerevisiae BY4741 SeMeCo community; test: z-score of subpopulation abundance vs DMSO median, subpopulation auxotrophic for HLUM; higher = larger share of this subpopulation than in DMSO controls; conditions: 10 µM; 24 h; SM minimal medium; subpopulation (auxotrophy): HLUM
Method in brief: as §1

[14] = tested on: Saccharomyces cerevisiae BY4741 SeMeCo community; test: z-score of subpopulation abundance vs DMSO median, subpopulation auxotrophic for L; higher = larger share of this subpopulation than in DMSO controls; conditions: 10 µM; 24 h; SM minimal medium; subpopulation (auxotrophy): L
Method in brief: as §1

[15] = tested on: Saccharomyces cerevisiae BY4741 SeMeCo community; test: z-score of subpopulation abundance vs DMSO median, subpopulation auxotrophic for UM; higher = larger share of this subpopulation than in DMSO controls; conditions: 10 µM; 24 h; SM minimal medium; subpopulation (auxotrophy): UM
Method in brief: as §1

[16] = tested on: Saccharomyces cerevisiae BY4741 SeMeCo community; test: z-score of subpopulation abundance vs DMSO median, subpopulation auxotrophic for HLM; higher = larger share of this subpopulation than in DMSO controls; conditions: 10 µM; 24 h; SM minimal medium; subpopulation (auxotrophy): HLM
Method in brief: as §1

[17] = tested on: Saccharomyces cerevisiae BY4741 SeMeCo community; test: z-score of subpopulation abundance vs DMSO median, subpopulation auxotrophic for LU; higher = larger share of this subpopulation than in DMSO controls; conditions: 10 µM; 24 h; SM minimal medium; subpopulation (auxotrophy): LU
Method in brief: as §1

Row | SMILES | mean cell size [1] | z-score of prototroph abundance [2] | z-score of subpopulation abundance [3] | z-score of subpopulation abundance [4] | z-score of subpopulation abundance [5] | z-score of subpopulation abundance [6] | z-score of subpopulation abundance [7] | z-score of subpopulation abundance [8] | z-score of subpopulation abundance [9] | z-score of subpopulation abundance [10] | z-score of subpopulation abundance [11] | z-score of subpopulation abundance [12] | z-score of subpopulation abundance [13] | z-score of subpopulation abundance [14] | z-score of subpopulation abundance [15] | z-score of subpopulation abundance [16] | z-score of subpopulation abundance [17]
1 | COc1cc(O)c(C(=O)Nc2nc(C(=O)NCCN(C(C)C)C(C)C)cs2)cc1OC [Acotiamide hydrochloride] | 12.4 ± 0.15 | -0.4 | -0.47 | 0.89 | 0.42 | -0.2 | 0.26 | 0.71 | -0.16 | 0.19 | 0.54 | -0.38 | -0.39 | – | – | – | –
2 | C[C@@H](O)[C@H]1C(=O)N2C(C(=O)O)=C(S[C@@H]3CN[C@H](C(=O)N(C)C)C3)[C@H](C)[C@H]12 [Meropenem] | – | 0.37 | -0.33 | – | -0.03 | -0.29 | – | -0.01 | -0.23 | 0.14 | – | -0.39 | -0.68 | 0.05 | -0.33 | -0.34 | –
3 | CC[C@H](c1ccc(O)cc1)[C@@H](CC)c1ccc(O)cc1 [Hexestrol] | 12.7 ± 0.21 | – | 0.45 | -0.6 | -0.31 | -0.2 | -0.94 | -0.58 | -0.81 | -0.58 | – | – | -1.21 | – | -0.86 | -0.94 | –
4 | Cc1noc(NS(=O)(=O)c2ccc(N)cc2)c1C [Sulfisoxazole] | 12.4 ± 0.16 | -1.42 | 0.18 | 0.32 | -0.4 | 0.69 | 0.12 | 0.32 | 0.35 | 0.89 | 1.21 | – | 1.03 | – | 1.17 | – | –
5 | NC(=O)c1cn(Cc2c(F)cccc2F)nn1 [Rufinamide] | 12.2 ± 0.16 | -0.37 | 0.02 | – | 0.5 | 0.7 | 0.75 | -0.24 | 0.55 | 0.55 | 0.45 | – | – | 1.41 | -0.01 | – | –
6 | COc1ccc(CCN(C)CCCC(C#N)(c2ccc(OC)c(OC)c2)C(C)C)cc1OC (configuration not stated) [Verapamil HCl] | 12.6 ± 0.13 | -0.19 | – | 0.6 | 0.46 | 0 | -0.27 | 0.54 | 0.26 | 0.26 | 0.05 | 0.79 | 0.13 | 0.1 | 0.03 | 0.44 | -0.58
7 | CNC1CCCN(c2c(F)cc3c(=O)c(C(=O)O)cn(C4CC4)c3c2OC)C1 (configuration not stated) [Balofloxacin] | 12.32 ± 0.029 | -0.14 | – | 0.18 | -0.4 | -0.13 | -0.09 | 0.32 | -0.7 | -0.57 | 0.67 | 0.17 | -0.35 | -0.33 | 0.59 | -0.9 | -0.04
8 | CCCCCc1ccc(C)cc1O [Amylmetacresol] | 12.4 ± 0.14 | -0.1 | -0.65 | 0.39 | -0.64 | – | -0.5 | -0.1 | -0.02 | 0.35 | -0.2 | 0.11 | 0.41 | – | -0.13 | 0.52 | –
9 | CC[C@H]1OC(=O)[C@H](C)[C@@H](O[C@H]2C[C@@](C)(OC)[C@@H](O)[C@H](C)O2)[C@H](C)[C@@H](O[C@@H]2O[C@H](C)C[C@H](N(C)C)[C@H]2O)[C@](C)(O)C[C@@H](C)CN(C)[C@H](C)[C@@H](O)[C@]1(C)O [Azithromycin Dihydrate] | 12.5 ± 0.38 | – | 0.58 | -0.03 | 0.7 | -0.45 | 0.39 | -0.53 | 0.05 | -0.73 | 0.97 | -0.75 | – | – | 0.16 | 0.07 | –
10 | CC(C)C(=O)Oc1ccc(CO)cc1[C@H](CCN(C(C)C)C(C)C)c1ccccc1 [Fesoterodine Fumarate] | 12.3 ± 0.21 | 0.94 | 0 | 0.1 | -1.08 | -0.9 | -0.41 | – | -0.27 | -0.16 | -0.72 | -0.22 | -1.13 | -0.39 | – | – | –
11 | CN1CCCN=C1/C=C/c1cccc(O)c1 [Oxantel Pamoate] | 12.6 ± 0.29 | 1.15 | 1.17 | -1.1 | 0.29 | – | – | – | – | -0.35 | -1.13 | -1.13 | -0.41 | -0.58 | -1.73 | – | –
12 | CC(C)[C@H](N)C(=O)OCCOCn1cnc2c(=O)nc(N)[nH]c21 [Valaciclovir HCl] | – | 0.5 | -0.55 | 0.12 | – | -0.74 | – | – | -0.27 | -0.75 | 0.37 | -0.29 | -0.14 | -0.06 | 0.08 | – | –
13 | C=CC1=C(C(=O)O)N2C(=O)[C@@H](NC(=O)/C(=N\OCC(=O)O)c3csc(N)n3)[C@H]2SC1 [Cefixime] | 12.52 ± 0.039 | 0.71 | -0.61 | 0.43 | – | -0.13 | -0.97 | 0.1 | -0.16 | -0.72 | – | -1.01 | -0.73 | -0.33 | -0.25 | – | –
14 | O=c1[nH]c(=O)n([C@H]2C[C@H](O)[C@@H](CO)O2)cc1I [Idoxuridine] | 12.4 ± 0.2 | 0.18 | -0.27 | 0.23 | -0.48 | 0.06 | -0.13 | -0.23 | -0.43 | -0.57 | -0.68 | -0.31 | -0.73 | 0.48 | -0.05 | – | –
15 | CCCCN(CCCC)CC(O)c1cc(Cl)cc2c1-c1ccc(Cl)cc1/C2=C/c1ccc(Cl)cc1 (configuration not stated) [Lumefantrine] | – | -1 | – | 1.6 | 0.2 | -0.24 | 0.53 | 0.43 | -0.58 | -0.32 | 1.37 | 0.62 | -0.39 | -0.76 | 2.56 | -0.39 | 0.38
16 | CO/N=C(\C(=O)N[C@@H]1C(=O)N2C(C(=O)O)=CCS[C@H]12)c1csc(N)n1 [Ceftizoxime] | 12.47 ± 0.084 | – | – | -0.63 | -0.86 | -0.02 | -0.82 | -0.76 | – | -1.12 | -1.23 | -0.44 | -0.49 | -0.19 | – | -0.37 | -0.12
